A number with no mark means an inactive call. Active and inactive are the calls of the source. No rule for the calls is given here.
test: Biochemical counterscreen for C difficile toxins, absence of UDPG, inhibitor dose response (AID 720650); conditions: series mostly up to 19.5 µM

For COc1cc(/C=N/NC(=O)c2c(C)nc3ccc(Cl)cn23)cc(OC)c1OC, which AC50 is on record?
Its AC50 is “inactive”.

With COc1cc(OC)cc(C(=O)NNC(=O)CN2C(=O)NC(C)(c3ccc(C)cc3)C2=O)c1 (configuration not stated) as the compound, how does the AC50 read?
Its AC50 is “inactive”.

Which AC50 does the source give for Cc1ccc(S(=O)(=O)Nc2cccnc2Oc2ccc(Cl)cc2)cc1 here?
The AC50 was “inactive”.

With O=C(O)C1CCC(CN(Cc2cccc(Br)c2)C(=S)Nc2ccccc2F)CC1 (configuration not stated) as the compound, how does the AC50 read?
The AC50 was “inactive”.

With O=C(CSc1cccc2cccnc12)N/N=C/c1ccc(O)cc1 as the compound, how does the AC50 read?
The AC50 was 11.1 µM (active).

With CCN(CC)CCNc1ccc(C)c2sc3ccc(O)cc3c(=O)c12 as the compound, how does the AC50 read?
The AC50 was 5.7 µM (active).

For CCN(CC)C(=O)C1CCN(S(=O)(=O)c2c(C)noc2/C=C/c2cccc(C)c2)CC1, which AC50 is on record?
Its AC50 is “inactive”.

With C=CCNc1n[nH]c(=S)s1 as the compound, how does the AC50 read?
The AC50 was over 39 µM.

For CCCC(=O)Nc1ccc2c(c1)OC[C@H](C)N(CC1CCCC1)C[C@H](C)[C@@H](OC)CN(C)C2=O, which AC50 is on record?
Its AC50 is “inactive”.

Which AC50 does the source give for CN(C)CCNC(=O)c1cc2c(s1)-c1ccc(Cl)cc1SC2 here?
The AC50 was over 39 µM.

With COc1cc(Cn2c(-c3ccc(O)c(OC)c3)nc3ccccc32)ccc1O as the compound, how does the AC50 read?
Its AC50 is “inactive”.

With Cc1ccnc(N2C(=O)c3ccccc3C2=O)c1 as the compound, how does the AC50 read?
The AC50 was “inactive”.

With C=C1CCN(Cc2ccccc2)S(=O)(=O)c2ccccc21 as the compound, how does the AC50 read?
Its AC50 is “inactive”.

Which AC50 does the source give for COc1ccc(C=C2CCC3C(=O)CCCC3(C)C2=O)cc1 (configuration not stated) here?
Its AC50 is “inactive”.

With Cc1ccc(/C=C/c2onc(C)c2S(=O)(=O)N2CCC(C(=O)N3CCCCC3)CC2)cc1 as the compound, how does the AC50 read?
Its AC50 is “inactive”.

For COc1ccc(C(=O)OCC(=O)Nc2ccc3[nH]c(=O)[nH]c3c2)c(OC)c1OC, which AC50 is on record?
Its AC50 is “inactive”.

For CCN(CC)S(=O)(=O)c1cc(C(=O)Nc2cccnc2Cl)ccc1Cl, which AC50 is on record?
Its AC50 is “inactive”.

Reference: PubChem BioAssay AID720650 (Broad Institute, 2013)
